# Tests used:
# Experiment in all cases: DAPPL (digital affinity profiling via proximity ligation, sequencing); 10 mM Tris-HCl pH 7.5, 50 mM NaCl, 1 mM DTT, 4% glycerol, room temperature, 30 min; GST-TFs on glutathione beads, 16-mer random dsDNA library, 0.1% formaldehyde crosslink after washing; high values mean tight binding
# [1] = biological target: T1, FEV (Homo sapiens, UniProt Q99581 1-238); conditions: protein: recombinant; tags: N-terminal GST; dsDNA, one strand shown
# T1 sequence: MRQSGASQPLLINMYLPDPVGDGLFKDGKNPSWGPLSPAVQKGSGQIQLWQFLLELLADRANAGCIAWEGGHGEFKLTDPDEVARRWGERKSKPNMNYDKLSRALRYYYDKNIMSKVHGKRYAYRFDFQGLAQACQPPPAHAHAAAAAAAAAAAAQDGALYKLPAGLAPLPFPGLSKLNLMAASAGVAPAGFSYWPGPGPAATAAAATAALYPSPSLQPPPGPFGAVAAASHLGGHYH
# Procedure, shortened: (§1)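 Yeast served to express human transcription factors as GST fusions, which were then captured on glutathione beads and labelled with DNA barcodes. Pooled with a tag-only sample, they were incubated with 200 nmole of a 16-mer random double-stranded DNA library for 30 min at room temperature in Tris/NaCl/DTT/glycerol buffer, washed, crosslinked with 0.1% formaldehyde, ligated by proximity, amplified by PCR and sequenced. Dividing each hexamer's read frequency for a factor by its frequency for the tag-only sample gives the binding signal.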
# [2] = biological target: ETV5 (Homo sapiens, UniProt P41161 1-510); conditions: protein: recombinant; tags: N-terminal GST; dsDNA, one strand shown
# Chain of ETV5 (P41161 whole entry): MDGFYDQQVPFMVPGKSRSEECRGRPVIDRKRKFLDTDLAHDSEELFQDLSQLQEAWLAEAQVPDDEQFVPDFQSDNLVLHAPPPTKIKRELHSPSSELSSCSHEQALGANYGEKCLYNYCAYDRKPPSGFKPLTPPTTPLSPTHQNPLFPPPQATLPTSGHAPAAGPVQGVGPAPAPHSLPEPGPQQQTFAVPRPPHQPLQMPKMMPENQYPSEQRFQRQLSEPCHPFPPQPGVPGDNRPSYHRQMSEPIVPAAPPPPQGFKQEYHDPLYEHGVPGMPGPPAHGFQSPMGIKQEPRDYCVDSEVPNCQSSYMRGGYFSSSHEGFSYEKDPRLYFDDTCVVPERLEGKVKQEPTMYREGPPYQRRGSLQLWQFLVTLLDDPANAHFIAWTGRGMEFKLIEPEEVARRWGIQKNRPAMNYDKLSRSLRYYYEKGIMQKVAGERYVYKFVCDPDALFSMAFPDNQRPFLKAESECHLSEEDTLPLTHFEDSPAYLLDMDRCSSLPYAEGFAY
# Procedure, shortened: as §1
# [3] = biological target: HSF1 (Homo sapiens, UniProt Q00613 1-529); conditions: protein: recombinant; tags: N-terminal GST; chain copies: 3; dsDNA, one strand shown
# Chain of HSF1 (Q00613 whole entry): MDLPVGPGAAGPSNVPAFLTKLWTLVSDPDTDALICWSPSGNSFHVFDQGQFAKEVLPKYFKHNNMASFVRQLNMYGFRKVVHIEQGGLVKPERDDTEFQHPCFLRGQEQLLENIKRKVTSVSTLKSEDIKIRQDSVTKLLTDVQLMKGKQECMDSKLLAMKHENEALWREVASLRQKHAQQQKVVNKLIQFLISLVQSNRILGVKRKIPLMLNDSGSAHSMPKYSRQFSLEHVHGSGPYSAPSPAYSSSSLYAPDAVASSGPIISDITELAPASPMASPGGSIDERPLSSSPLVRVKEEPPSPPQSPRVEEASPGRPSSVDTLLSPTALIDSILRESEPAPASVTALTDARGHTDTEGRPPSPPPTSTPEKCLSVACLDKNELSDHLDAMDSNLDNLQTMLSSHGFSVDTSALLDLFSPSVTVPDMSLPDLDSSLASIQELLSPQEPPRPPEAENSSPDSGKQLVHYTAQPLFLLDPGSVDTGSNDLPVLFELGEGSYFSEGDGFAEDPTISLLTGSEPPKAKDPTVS
# Procedure, shortened: as §1
# [4] = biological target: T2, SPIC (Homo sapiens, UniProt Q8N5J4 1-248); conditions: protein: recombinant; tags: N-terminal GST; dsDNA, one strand shown
# T2 sequence: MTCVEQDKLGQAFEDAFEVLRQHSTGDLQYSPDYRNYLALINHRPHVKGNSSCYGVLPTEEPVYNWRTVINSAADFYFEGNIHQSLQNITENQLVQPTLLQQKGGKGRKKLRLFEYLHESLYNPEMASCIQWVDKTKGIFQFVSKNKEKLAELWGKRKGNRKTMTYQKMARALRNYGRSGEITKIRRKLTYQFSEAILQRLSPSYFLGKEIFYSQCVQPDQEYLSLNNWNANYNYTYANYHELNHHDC
# Procedure, shortened: as §1
# [5] = biological target: ELF4 (Homo sapiens, UniProt Q99607 1-663); conditions: protein: recombinant; tags: N-terminal GST; dsDNA, one strand shown
# Chain of ELF4 (Q99607 whole entry): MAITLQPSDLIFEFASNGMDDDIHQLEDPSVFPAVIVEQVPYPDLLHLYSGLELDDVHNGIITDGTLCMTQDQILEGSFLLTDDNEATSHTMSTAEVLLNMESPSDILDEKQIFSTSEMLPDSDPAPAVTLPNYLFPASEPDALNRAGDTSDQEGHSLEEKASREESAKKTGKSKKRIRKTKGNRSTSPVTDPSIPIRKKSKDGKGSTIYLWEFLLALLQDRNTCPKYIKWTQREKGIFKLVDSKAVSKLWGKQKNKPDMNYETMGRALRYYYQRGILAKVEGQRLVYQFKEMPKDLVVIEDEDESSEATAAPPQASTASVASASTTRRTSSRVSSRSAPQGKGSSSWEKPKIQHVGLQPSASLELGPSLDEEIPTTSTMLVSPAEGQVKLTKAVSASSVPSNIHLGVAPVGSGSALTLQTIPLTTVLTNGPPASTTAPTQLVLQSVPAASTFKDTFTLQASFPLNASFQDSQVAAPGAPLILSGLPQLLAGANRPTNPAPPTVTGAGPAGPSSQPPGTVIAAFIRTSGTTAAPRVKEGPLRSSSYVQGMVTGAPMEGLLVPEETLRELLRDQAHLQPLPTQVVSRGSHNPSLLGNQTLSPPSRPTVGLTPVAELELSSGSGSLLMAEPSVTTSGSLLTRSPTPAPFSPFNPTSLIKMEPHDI
# Procedure, shortened: as §1
# [6] = biological target: T3, ELK4 (Homo sapiens, UniProt P28324-2 1-405); conditions: protein: recombinant; tags: N-terminal GST; dsDNA, one strand shown
# T3 sequence: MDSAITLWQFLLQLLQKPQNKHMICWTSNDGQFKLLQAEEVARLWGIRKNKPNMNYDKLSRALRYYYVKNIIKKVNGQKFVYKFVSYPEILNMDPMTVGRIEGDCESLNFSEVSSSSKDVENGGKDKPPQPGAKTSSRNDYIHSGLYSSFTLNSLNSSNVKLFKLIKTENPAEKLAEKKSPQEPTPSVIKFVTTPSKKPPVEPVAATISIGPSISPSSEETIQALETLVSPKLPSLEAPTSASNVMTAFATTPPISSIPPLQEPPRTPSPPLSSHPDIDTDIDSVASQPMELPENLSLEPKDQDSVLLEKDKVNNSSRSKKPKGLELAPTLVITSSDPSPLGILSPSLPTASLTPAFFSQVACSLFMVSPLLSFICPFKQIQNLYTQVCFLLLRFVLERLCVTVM
# Procedure, shortened: as §1
# [7] = biological target: T4, ETV2 (Homo sapiens, UniProt O00321 1-342); conditions: protein: recombinant; tags: N-terminal GST; dsDNA, one strand shown
# T4 sequence: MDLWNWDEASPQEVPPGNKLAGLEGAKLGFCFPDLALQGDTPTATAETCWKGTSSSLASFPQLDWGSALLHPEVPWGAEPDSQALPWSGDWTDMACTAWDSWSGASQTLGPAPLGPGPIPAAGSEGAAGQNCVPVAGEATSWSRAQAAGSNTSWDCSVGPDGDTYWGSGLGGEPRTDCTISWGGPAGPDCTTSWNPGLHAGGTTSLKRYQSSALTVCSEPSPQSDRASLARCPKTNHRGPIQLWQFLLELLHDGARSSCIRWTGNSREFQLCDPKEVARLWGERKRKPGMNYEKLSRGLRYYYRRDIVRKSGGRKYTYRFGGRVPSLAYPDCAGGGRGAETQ
# Procedure, shortened: as §1
# [8] = biological target: T5, ELF3 (Homo sapiens, UniProt P78545 1-371); conditions: protein: recombinant; tags: N-terminal GST; dsDNA, one strand shown
# T5 sequence: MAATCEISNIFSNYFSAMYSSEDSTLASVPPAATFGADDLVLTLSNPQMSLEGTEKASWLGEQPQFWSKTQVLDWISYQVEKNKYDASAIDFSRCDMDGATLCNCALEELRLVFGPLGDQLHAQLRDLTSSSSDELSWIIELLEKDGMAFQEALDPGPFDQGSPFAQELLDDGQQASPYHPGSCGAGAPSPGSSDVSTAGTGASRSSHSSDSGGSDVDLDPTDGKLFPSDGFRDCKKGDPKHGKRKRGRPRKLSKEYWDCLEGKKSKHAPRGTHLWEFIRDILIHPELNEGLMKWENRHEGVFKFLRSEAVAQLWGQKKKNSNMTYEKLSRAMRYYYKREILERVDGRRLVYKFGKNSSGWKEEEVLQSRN
# Procedure, shortened: as §1
# [9] = biological target: CRX (Homo sapiens, UniProt O43186 1-299); conditions: protein: recombinant; tags: N-terminal GST; dsDNA, one strand shown
# Chain of CRX (O43186 whole entry): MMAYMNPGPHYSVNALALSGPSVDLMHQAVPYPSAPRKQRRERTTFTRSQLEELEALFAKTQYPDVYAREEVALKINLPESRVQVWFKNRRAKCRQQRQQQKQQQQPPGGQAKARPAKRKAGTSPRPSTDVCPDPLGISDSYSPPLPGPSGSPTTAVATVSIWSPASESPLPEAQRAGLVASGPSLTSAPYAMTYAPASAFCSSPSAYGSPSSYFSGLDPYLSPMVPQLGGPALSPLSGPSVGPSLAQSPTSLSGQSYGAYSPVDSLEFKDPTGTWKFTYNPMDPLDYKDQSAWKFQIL
# Procedure, shortened: as §1
# [10] = biological target: ETV1 (Homo sapiens, UniProt P50549 1-477); conditions: protein: recombinant; tags: N-terminal GST; dsDNA, one strand shown
# Chain of ETV1 (P50549 whole entry): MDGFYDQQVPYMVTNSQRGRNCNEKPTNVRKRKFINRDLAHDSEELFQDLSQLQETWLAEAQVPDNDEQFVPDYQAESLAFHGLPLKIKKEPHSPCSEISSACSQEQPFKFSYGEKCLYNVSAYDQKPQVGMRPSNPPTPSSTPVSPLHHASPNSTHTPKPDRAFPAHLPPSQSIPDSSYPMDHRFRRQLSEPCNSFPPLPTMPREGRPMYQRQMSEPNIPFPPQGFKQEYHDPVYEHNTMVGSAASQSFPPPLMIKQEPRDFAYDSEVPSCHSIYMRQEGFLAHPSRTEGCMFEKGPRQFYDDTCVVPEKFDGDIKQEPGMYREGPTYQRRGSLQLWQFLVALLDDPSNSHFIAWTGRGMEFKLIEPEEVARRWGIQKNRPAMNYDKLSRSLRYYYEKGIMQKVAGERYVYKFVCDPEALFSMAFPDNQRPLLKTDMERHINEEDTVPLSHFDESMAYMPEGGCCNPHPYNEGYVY
# Procedure, shortened: as §1
# [11] = biological target: T6, ERF (Homo sapiens, UniProt P50548 1-548); conditions: protein: recombinant; tags: N-terminal GST; dsDNA, one strand shown
# T6 sequence: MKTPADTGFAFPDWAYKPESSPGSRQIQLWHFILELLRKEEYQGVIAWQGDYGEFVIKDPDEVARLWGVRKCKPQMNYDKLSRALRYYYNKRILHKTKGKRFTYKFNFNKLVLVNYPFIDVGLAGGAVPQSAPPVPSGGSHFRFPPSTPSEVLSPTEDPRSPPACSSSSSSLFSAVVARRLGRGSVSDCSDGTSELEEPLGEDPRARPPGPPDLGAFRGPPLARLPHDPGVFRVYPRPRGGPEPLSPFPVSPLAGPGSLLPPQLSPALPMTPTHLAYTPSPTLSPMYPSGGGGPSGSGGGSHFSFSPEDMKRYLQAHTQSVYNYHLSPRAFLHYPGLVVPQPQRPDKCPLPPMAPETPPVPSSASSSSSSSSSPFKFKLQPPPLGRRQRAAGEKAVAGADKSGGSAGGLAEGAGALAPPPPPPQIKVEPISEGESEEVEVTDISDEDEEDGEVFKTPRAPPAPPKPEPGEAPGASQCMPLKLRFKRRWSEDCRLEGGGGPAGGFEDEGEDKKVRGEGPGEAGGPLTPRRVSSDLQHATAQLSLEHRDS
# Procedure, shortened: as §1
# [12] = biological target: T7, ETV3L (Homo sapiens, UniProt Q6ZN32 1-361); conditions: protein: recombinant; tags: N-terminal GST; dsDNA, one strand shown
# T7 sequence: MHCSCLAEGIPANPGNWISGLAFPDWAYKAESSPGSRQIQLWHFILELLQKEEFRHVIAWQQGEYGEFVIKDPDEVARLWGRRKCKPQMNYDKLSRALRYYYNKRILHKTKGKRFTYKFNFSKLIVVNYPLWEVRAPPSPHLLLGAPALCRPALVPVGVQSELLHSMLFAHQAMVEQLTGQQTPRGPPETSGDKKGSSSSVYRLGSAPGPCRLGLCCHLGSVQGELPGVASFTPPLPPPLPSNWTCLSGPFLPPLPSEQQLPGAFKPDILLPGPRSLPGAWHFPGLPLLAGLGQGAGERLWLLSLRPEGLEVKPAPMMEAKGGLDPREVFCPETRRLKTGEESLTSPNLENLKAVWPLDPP
# Procedure, shortened: as §1
# [13] = biological target: T8, ETS2 (Homo sapiens, UniProt P15036 1-469); conditions: protein: recombinant; tags: N-terminal GST; dsDNA, one strand shown
# T8 sequence: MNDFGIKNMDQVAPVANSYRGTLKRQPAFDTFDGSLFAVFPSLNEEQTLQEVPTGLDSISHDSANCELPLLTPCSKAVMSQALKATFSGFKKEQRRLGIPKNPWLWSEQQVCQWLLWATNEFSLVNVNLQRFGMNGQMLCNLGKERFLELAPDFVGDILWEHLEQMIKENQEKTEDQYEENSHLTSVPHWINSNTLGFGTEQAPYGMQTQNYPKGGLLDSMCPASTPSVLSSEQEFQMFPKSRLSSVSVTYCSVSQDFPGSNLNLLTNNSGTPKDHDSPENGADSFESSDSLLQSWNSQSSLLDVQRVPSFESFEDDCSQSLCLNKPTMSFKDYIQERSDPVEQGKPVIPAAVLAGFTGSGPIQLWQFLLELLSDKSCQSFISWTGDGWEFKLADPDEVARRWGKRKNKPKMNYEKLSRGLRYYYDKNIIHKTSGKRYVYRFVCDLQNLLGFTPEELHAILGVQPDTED
# Procedure, shortened: as §1
# [14] = biological target: T9, SPDEF (Homo sapiens, UniProt O95238 1-335); conditions: protein: recombinant; tags: N-terminal GST; dsDNA, one strand shown
# T9 sequence: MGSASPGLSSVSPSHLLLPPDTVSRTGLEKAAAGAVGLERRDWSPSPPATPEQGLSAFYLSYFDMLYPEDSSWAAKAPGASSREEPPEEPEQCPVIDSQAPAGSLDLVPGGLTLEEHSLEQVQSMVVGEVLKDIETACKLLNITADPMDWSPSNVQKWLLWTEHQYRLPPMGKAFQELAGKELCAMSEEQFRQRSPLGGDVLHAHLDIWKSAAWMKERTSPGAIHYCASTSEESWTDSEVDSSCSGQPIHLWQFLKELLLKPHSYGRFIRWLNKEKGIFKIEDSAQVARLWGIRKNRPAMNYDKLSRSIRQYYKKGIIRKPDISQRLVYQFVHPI
# Procedure, shortened: as §1
# [15] = biological target: T10, ETV7 (Homo sapiens, UniProt Q9Y603 1-341); conditions: protein: recombinant; tags: N-terminal GST; dsDNA, one strand shown
# T10 sequence: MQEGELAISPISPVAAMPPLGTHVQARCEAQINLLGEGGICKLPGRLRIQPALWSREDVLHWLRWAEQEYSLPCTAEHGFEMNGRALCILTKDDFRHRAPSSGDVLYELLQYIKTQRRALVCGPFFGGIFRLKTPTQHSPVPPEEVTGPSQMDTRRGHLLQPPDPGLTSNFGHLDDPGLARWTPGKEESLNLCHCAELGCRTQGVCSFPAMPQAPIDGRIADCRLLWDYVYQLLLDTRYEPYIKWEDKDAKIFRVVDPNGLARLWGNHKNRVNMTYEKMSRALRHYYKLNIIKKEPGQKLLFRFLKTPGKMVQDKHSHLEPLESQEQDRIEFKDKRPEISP
# Procedure, shortened: as §1
# [16] = biological target: T11, ELF5 (Homo sapiens, UniProt Q9UKW6-2 1-255); conditions: protein: recombinant; tags: N-terminal GST; dsDNA, one strand shown
# T11 sequence: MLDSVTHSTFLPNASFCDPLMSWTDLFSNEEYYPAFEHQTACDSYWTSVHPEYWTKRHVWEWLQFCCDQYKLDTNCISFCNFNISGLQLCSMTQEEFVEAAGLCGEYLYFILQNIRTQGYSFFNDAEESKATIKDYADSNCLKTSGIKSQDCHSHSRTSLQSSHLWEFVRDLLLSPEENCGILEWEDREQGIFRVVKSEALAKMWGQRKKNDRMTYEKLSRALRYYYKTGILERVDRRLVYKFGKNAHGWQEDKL
# Procedure, shortened: as §1
# [17] = biological target: T12, ETV3 (Homo sapiens, UniProt P41162-2 1-143); conditions: protein: recombinant; tags: N-terminal GST; dsDNA, one strand shown
# T12 sequence: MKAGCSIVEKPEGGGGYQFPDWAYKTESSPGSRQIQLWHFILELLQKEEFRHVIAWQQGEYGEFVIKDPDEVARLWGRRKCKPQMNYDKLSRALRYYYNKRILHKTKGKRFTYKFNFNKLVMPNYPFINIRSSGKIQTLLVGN
# Procedure, shortened: as §1
# [18] = biological target: ETV6 (Homo sapiens, UniProt P41212 1-452); conditions: protein: recombinant; tags: N-terminal GST; dsDNA, one strand shown
# Chain of ETV6 (P41212 whole entry): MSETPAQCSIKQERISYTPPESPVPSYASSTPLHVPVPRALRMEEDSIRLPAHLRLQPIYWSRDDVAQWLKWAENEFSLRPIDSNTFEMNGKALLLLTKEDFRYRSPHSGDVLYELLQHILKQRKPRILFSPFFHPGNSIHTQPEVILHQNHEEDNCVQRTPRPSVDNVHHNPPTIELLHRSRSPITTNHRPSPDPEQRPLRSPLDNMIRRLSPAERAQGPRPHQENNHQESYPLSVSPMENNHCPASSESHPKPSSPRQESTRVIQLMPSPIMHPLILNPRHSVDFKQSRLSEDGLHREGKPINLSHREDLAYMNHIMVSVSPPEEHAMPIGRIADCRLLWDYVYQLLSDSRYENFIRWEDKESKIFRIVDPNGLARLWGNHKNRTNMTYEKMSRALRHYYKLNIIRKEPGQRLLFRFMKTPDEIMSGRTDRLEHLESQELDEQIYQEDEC
# Procedure, shortened: as §1
sequence,measurement,setting,value
ACTAGC,binding signal,[1],"1.11 fold enrichment (6-mer frequency, TF over GST control)"
same,binding signal,[2],"1.2 fold enrichment (6-mer frequency, TF over GST control)"
same,binding signal,[3],"1.32 fold enrichment (6-mer frequency, TF over GST control)"
same,binding signal,[4],"1.17 fold enrichment (6-mer frequency, TF over GST control)"
same,binding signal,[5],"1.17 fold enrichment (6-mer frequency, TF over GST control)"
same,binding signal,[6],"1.24 fold enrichment (6-mer frequency, TF over GST control)"
same,binding signal,[7],"1.3 fold enrichment (6-mer frequency, TF over GST control)"
same,binding signal,[8],"1.01 fold enrichment (6-mer frequency, TF over GST control)"
same,binding signal,[9],"1.11 fold enrichment (6-mer frequency, TF over GST control)"
same,binding signal,[10],"1.19 fold enrichment (6-mer frequency, TF over GST control)"
same,binding signal,[11],"1.19 fold enrichment (6-mer frequency, TF over GST control)"
same,binding signal,[12],"1.16 fold enrichment (6-mer frequency, TF over GST control)"
same,binding signal,[13],"1.16 fold enrichment (6-mer frequency, TF over GST control)"
same,binding signal,[14],"1.15 fold enrichment (6-mer frequency, TF over GST control)"
same,binding signal,[15],"1.16 fold enrichment (6-mer frequency, TF over GST control)"
same,binding signal,[16],"1.13 fold enrichment (6-mer frequency, TF over GST control)"
same,binding signal,[17],"1.15 fold enrichment (6-mer frequency, TF over GST control)"
same,binding signal,[18],"1.2 fold enrichment (6-mer frequency, TF over GST control)"

# From paper PMC7862700, “An all-to-all approach to the identification of sequence-specific readers for epigenetic DNA modifications on cytosine”
